Reference: PubChem BioAssay (NCATS)
Records with an inconclusive call do not appear. Activity calls are given as the source filed them. Calls follow the shape of the dose curve; as a rule, active = well fitted cell-killing curve with a large enough effect; inconclusive = small, poorly fitted or top-dose-only effect, or effect the other way; inactive = flat fitted curve, though single readings scatter. Where a SMILES comes first, the peptide text is derived from it.

The compounds below were run on CAOV3 (assay: Primary qHTS to identify gynecologic anti-cancer compounds using libraries of approved drugs and bioactive compounds (AID 1345084; also: nearly all actives have a fitted effect of over 55% in size)). Conditions: Gynecologic cancer cell panel viability, ATPlite luminescence, 48 h; series mostly up to 57.5 µM; activity change, negative = cytotoxicity: at the top concentration.
Description: National Center for Advancing Translational Sciences [NCATS] Assay Overview: Chemotherapeutic drug responses vary from cancer to cancer and from patient to patient. These variations could be caused by a number of factors including patient genomic background, tumor mutations, tumor heterogeneity, and aspects of drug treatment. Chemotherapeutic drug resistance is also a common issue and can lead to ineffective treatment and patient death. Here we have profiled the cell killing effects of thousands of compounds to characterize the responses in three gynecological cancers, identify cancer-selective compounds, and understand the diversity of responses to these compounds from pan-cancer suppressors to single cell line selective compounds. In this assay, we screened a 7,914 compound drug library that included approved drug and bioactive compounds in six ovarian, three cervical, and […] placental cancer cell lines using the ATPlite assay for cell viability. […] The cervical cancer cell lines included HeLa, Ca Ski, and C-33 A. The placental cancer cell lines included JEG-3. HEK 293T cells were used as the control cell line to determine the selectivity index. ATPlite is a luminescence based assay reliant on the conversion of a luciferase substrate to light in the presence of ATP. As a cytotoxic compound will suppress growth and decrease the number of cells, the concentration of ATP will decrease, and less light signal will be detected in the well.
Assay Protocol Summary: 1,000 cells in 4 uL of media were dispensed into white, solid bottom 1536-well plates using a Multidrop Combi (Thermo Scientific). The Assay plates were incubated for 16 hours at 37 C with 5% CO2 in assay plates, followed by the addition of 23 nL of DMSO or drug dissolved in DMSO. Each compound was assayed in five concentrations (0.092, 0.46, 2.3, 11.5, and 57.5 uM), using the automated Wako 1536 Pin Tool workstation and incubated at 37 C with 5% CO2 48 hours. 4 uL of ATPlite, the ATP monitoring reagent, was then added to the each well of the assay plates using the Multidrop Combi reagent dispenser followed by incubation for 15 minutes at room temperature. The resulting luminescence was measured using the ViewLux plate reader.
% is scaled to controls: 0 for no effect and ±100 for the full control effect; potency is read from the fitted curve at half-maximal effect.

SMILES	activity change, negative = cytotoxicity	Potency
C[C@@H]1C(=O)O[C@H]2[C@H]1CC[C@@]1(C)C(=O)C=C[C@](C)(O)[C@H]21	-1.61% (inactive)	–
COc1cc(COC2OC(CO)C(O)C(O)C2O)cc(OC)c1O (stereo not given)	-2.98% [at 38.5 µM] (inactive)	–
C[C@@]12C[C@]3(O)O[C@H](O1)[C@]1(COC(=O)c4ccccc4)[C@H]3C[C@@]12O[C@@H]1O[C@H](COC(=O)c2ccccc2)[C@@H](O)[C@H](O)[C@H]1O	4.01% [at 25.3 µM] (inactive)	–
O=C(c1ccc(NS(=O)(=O)c2cccc3cccnc23)cc1)N1CCN(CC2CC2)CC1	4.03% (inactive)	–
CC(O)C(O)/C=C/C=C/C(=O)O[C@@H]1C=C2COC(=O)[C@]2(O)[C@@]2(C)CCCC(C)(C)C12 (stereo not given in full)	-7.32% [at 25.3 µM] (inactive)	–
C=C(C)C(=O)O[C@H]1C[C@@](C)(OC(C)=O)[C@@]2(O)CC[C@@](C)(O)[C@H](OC(C)=O)[C@@]23OC(=O)C(COC)=C13	-9.91% [at 25.3 µM] (inactive)	–
CC1(C)O[C@]23C[C@H]1C[C@H](OC(=O)c1ccoc1)[C@]2(C)[C@@H](OC(=O)c1ccoc1)CCC3(C)O (stereo not given in full)	-4.24% [at 25.3 µM] (inactive)	–
COc1cc(C2Oc3c(O)cc(CCCO)cc3C2CO)ccc1O[C@H]1O[C@H](C)[C@@H](O)[C@H](O)[C@@H]1O (stereo not given in full)	3.19% [at 25.3 µM] (inactive)	–
c1ccc(Nc2nc3c(s2)CCCc2[nH]ncc2-3)nc1	6.47% (inactive)	–
C[C@@H](Nc1cc(NS(=O)(=O)N2CCC2)nc(SCc2cccc(F)c2F)n1)[C@@H](O)CO	-0.545% (inactive)	–
CC(=O)OC[C@]12[C@H](OC(C)=O)C(=O)[C@@H]3[C@@H](OC(C)=O)[C@@]14O[C@@]3(C)COC(=O)c1cccnc1[C@@H](C)[C@H](C)C(=O)O[C@@H]([C@H](OC(C)=O)[C@@H]2OC(C)=O)[C@]4(C)O	-3.2% [at 25.3 µM] (inactive)	–
NC(=O)c1ccc(OCC2NC(=O)C3CCCN3C2=O)cc1 (stereo not given)	3.1% (inactive)	–
O=C(/C=C/c1ccc(O)cc1)OCC1=CC2OC(=O)C3=CO[C@@H](O[C@@H]4O[C@H](CO)[C@@H](O)[C@H](O)[C@H]4O)[C@H]1[C@@H]32 (stereo not given in full)	8.76% [at 25.3 µM] (inactive)	–
C=C[C@H]1[C@H](O[C@@H]2O[C@H](CO)[C@@H](O)[C@H](O)[C@H]2O)OC=C2C(=O)OCC[C@]21O	0.929% [at 38.5 µM] (inactive)	–
C=CC(C)(O)CC/C=C(/C)C(=O)OC1C(OC2OCC(OC3OC(CO)C(O)C(O)C3O)C(OC3OCC(O)C(OC4OC(C)C(O)C(O)C4O)C3O)C2O)COC(OC(=O)C23CCC(C)(C)CC2C2=CCC4C5(C)CCC(OC6OC(CO)C(OC7OC(CO)C(O)C(OC8OCC(O)C(O)C8O)C7O)C(O)C6O)C(C)(C)C5CCC4(C)C2(C)CC3O)C1O (stereo not given)	6.96% [at 6.55 µM] (inactive)	–
NS(=O)(=O)OC[C@@H]1C[C@@H](n2ccc3c(N[C@H]4CCc5ccccc54)ncnc32)C[C@@H]1O	–	631 nM (active)
COC(=O)c1cc(CN2CCN(C(=N)N)CC2)cc(C(=O)N2CCN(C(=O)c3ccc(C(=N)N)cc3)CC2)c1	6.8% (inactive)	–
CC1=CC(=O)CC(C)(CO[C@@H]2O[C@H](CO)[C@@H](O)[C@H](O)[C@H]2O)C1(O)/C=C/C(C)=C/C(=O)O (stereo not given in full)	-1.61% [at 25.3 µM] (inactive)	–
CC1(C)NC2N(C1=O)c1ccccc1C2(O)CC(C(=O)O)n1cnc2ccccc2c1=O (stereo not given)	7.54% [at 25.3 µM] (inactive)	–
CC1(C)CC[C@]2(C(=O)O)CC[C@]3(C)C(=CCC4[C@@]5(C)C[C@H](O)[C@H](O[C@@H]6OC[C@H](O)[C@H](O)[C@H]6O)[C@@](C)(CO)C5CC[C@]43C)[C@@H]2C1 (stereo not given in full)	-1.32% [at 25.3 µM] (inactive)	–

SMILES	activity change, negative = cytotoxicity	Potency
C=C1CCC2C(C)(C(=O)O)CC(O)CC2(C)C1CC/C(C)=C/C(=O)O (stereo not given)	0.662% [at 38.5 µM] (inactive)	–
CC(C)(O)/C=C1/C(=O)C(C)(C)C(=O)C(C)(C)C1(O)O[C@@H]1O[C@H](COC(=O)c2cc(O)c(O)c(O)c2)[C@@H](O)[C@H](O)[C@H]1O (stereo not given in full)	5.73% [at 25.3 µM] (inactive)	–
C[C@@H]1CC[C@]2(C)C3(C)CC[C@@]2(OC3=O)[C@@]12C[C@H](c1ccoc1)OC2=O	5.42% [at 38.5 µM] (inactive)	–
CCOC(=O)Nc1nc2ccccc2[nH]1	-9.2% (inactive)	–
CC(C)CC(=O)n1cc(C(N)=O)c(=O)cc1C(O)c1ccccc1 (stereo not given)	5.08% [at 38.5 µM] (inactive)	–
CC(c1c[nH]c2ccccc12)C(O)C(=O)O (stereo not given)	9.7% (inactive)	–
C/C(=C\CCC(C)(O)c1ccc(C)cc1)C(=O)O (stereo not given)	-1.64% (inactive)	–
CC1(C)CCCC2(C)C3=C(C(=O)OC3O)C(O)CC12 (stereo not given)	0.626% (inactive)	–
CCn1cc(C2=NOC(C(=O)Nc3c(C)n(C)n(-c4ccccc4)c3=O)C2)c(C)n1 (stereo not given)	-0.346% (inactive)	–
CCC(CC)n1ccc2c(C(=O)NCc3c(C)cc(C)[nH]c3=O)cc(C#N)cc21	18.3% (inactive)	–
OC1COC(OCC2OC(OCCc3ccccc3)C(O)C(O)C2O)C(O)C1O (stereo not given)	-0.951% [at 25.3 µM] (inactive)	–
CC[C@H]1OC(=O)[C@H](C)[C@@H](OC2C[C@@](C)(OC)[C@@H](O)[C@H](C)O2)[C@H](C)[C@@H](OC2O[C@H](C)C[C@H](NC)[C@H]2O)[C@](C)(O)C[C@@H](C)CN(C)[C@H](C)[C@@H](O)[C@]1(C)O (stereo not given in full)	14.2% (inactive)	–
CC(=O)O[C@@]1(C)C[C@@H](O)[C@]2(O)C=CO[C@@H](O[C@@H]3O[C@H](CO)[C@@H](O)[C@H](O)[C@H]3O)[C@@H]21	-8.67% [at 25.3 µM] (inactive)	–
C=C/C=C/[C@@H]1OC[C@H](/C=C/C=C/C)[C@H]1O	9.1% (inactive)	–
C=CC1(C)C=C2C(=O)CC3C(C)(C)CCCC3(C(=O)O)C2(O)CC1 (stereo not given)	11% [at 38.5 µM] (inactive)	–
COC(=O)C1=COC(O[C@@H]2O[C@H](CO)[C@@H](O)[C@H](O)[C@H]2O)/C(=C\COC(=O)c2ccc(OC3OC(CO)C(O)C(O)C3O)c(OC)c2)C1CC(=O)OCCc1ccc(O)cc1 (stereo not given in full)	-8.27% [at 11.6 µM] (inactive)	–
CC(=O)OC1C(O)C(C)=C(CCC(C)CC(=O)O)C2(C)CCCC(C)(C)C12 (stereo not given)	1.95% [at 38.5 µM] (inactive)	–
C[C@@H](O)[C@H](N)C(=O)N1CCC[C@H]1C(=O)N1CCC[C@H]1C(=O)N[C@H](C(N)=O)[C@@H](C)O (H-TPPT-NH2)	3.79% [at 11.6 µM] (inactive)	–
c1ccc(Cc2ncc3c(n2)CCNCC3)cc1	16.7% (inactive)	–
Nc1c(Br)cc(Br)cc1CNC1CCC(O)CC1 (stereo not given)	-22.8% (inactive)	–
